Among all 360,000 compounds or so, about 25,000 (6.9%) were called active. Not shown: some 9% with an inconclusive outcome. Calls come from the whole dose curve; as a rule, active = well fitted inhibition curve with a large enough effect; inconclusive = small, poorly fitted or top-dose-only effect; inactive = flat fitted curve, though single readings scatter. What follows is part of a selection rich in actives, with near analogues and random picks from the rest. Entries that show only a call come without a potency.

The assay deals with Luciferin 4-monooxygenase (Photinus pyralis) (UniProt P08659). The assay is described as follows: qHTS profiling assay for firefly luciferase inhibitor/activator using purifed enzyme and Km concentrations of substrates (counterscreen for miR-21 project). Note: nearly all actives have a fitted effect of over 55% in size. Particulars: purified FLuc, luminescence inhibition; series mostly up to 57.5 µM. From the text: MLPCN Grant: 1 R21 NS059478-01 (miR-21 grant) Assay Provider: NCGC NCGC Assay Overview: Firefly (Photinus pyralis) luciferase is one of the most commonly used transcriptional reporters for a number of reasons. It is considered one of the more dynamically responsive reporters -that is, responsive to changes in reporter transcription - as it requires no post-translational modifications and is enzymatically active directly after protein synthesis (Wood, 1998). Additionally, the half-life of the luciferase protein is short relative to other reporter-gene products (Wood, 1995). Whereas reporters with long half-lives potentially allow for increased signal due to accumulation of reporter-gene product, once accumulated in the cell, dynamic changes in reporter-gene expression may be difficult to detect(Fan and Wood, 2007; Almond et al., 2004). It has been shown that wild-type P. pyralis luciferase has a half-life of approximately […] hours in mammalian cells (Thompson et al., 1991). Firefly luciferase reporter-gene assays are also generally considered one of the most sensitive assay types (Wood, 1995; Wood, 1998). Although light produced in a bioluminescence reaction is of lower intensity than that produced during fluorescence emission, this is offset by little to no background light inherent to luminescent assays. Thus the luciferase reporter can be expressed at much lower levels than fluorescent proteins while still providing robust signal. # However, it was initially observed, in 1991, by Thompson et al., that compounds that resemble the substrates of firefly luciferase (FLuc) can act as competitive inhibitors of the enzyme, and that these compounds, upon interaction with luciferase in the cell, can actually stabilize the protein and increase its half-life. Accumulated intracellular FLuc protein can be measured as an increase in luminescence signal, upon addition of detection reagents (which contain high concentrations of FLuc substrates) commonly used in high-throughput screening. In cell-based reporter gene assays that use FLuc as the reporter gene to quantitate the potential influence of a given compound against the target biology, this apparent increase in luminescence can mistakenly be interpreted as identification of a compound that is active against the target of interest. This is the case for the miR-21 FLuc reporter gene assay used to identify inhibitors of the miR-21 pathway (PubChem AID 2289) - compounds of interest will inhibit miR-21 biogenesis/expression or activity, and are identified by causing an increase in luminescence, due to increased FLuc translation. However, FLuc inhibitory compounds that stabilize the FLuc protein will give an identical read-out, making it difficult to distinguish compounds that are active against the target from those active against FLuc. Previous profiling work to determine the prevalence of compounds that affect FLuc enzymatic activity (PubChem AID 411) identified that ~3% of the MLSMR library (then at ~72K) inhibited FLuc. […] Since the MLSMR had grown to ~350K compounds, and since it was expected that a significant percentage of compounds found active in the miR-21 FLuc assay would be FLuc inhibitors, the library was screened for activity against FLuc using a biochemical assay of purified FLuc and KM concentrations of FLuc substrates (D-luciferin and ATP).
Sequence of Luciferin 4-monooxygenase (Photinus pyralis) (P08659 whole entry, looked up): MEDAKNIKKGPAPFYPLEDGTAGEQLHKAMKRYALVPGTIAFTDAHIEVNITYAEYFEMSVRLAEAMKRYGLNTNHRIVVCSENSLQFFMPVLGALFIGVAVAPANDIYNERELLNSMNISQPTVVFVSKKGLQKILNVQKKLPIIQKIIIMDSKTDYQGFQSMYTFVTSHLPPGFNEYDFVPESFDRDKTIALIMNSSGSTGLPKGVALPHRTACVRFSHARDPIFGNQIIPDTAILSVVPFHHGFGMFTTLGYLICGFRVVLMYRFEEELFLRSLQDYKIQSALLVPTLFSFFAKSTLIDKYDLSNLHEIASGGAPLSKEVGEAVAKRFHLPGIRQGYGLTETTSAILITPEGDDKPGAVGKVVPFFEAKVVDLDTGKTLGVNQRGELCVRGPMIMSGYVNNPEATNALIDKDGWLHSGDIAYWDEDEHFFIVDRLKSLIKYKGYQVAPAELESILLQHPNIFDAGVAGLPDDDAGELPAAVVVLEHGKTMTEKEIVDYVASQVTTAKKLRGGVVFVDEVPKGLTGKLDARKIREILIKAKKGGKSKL
NCGC Assay Protocol Summary: Reagents: 50mM Tris acetate, pH 7.5; 10mM Mg acetate; 10uM D-luciferin (Sigma #L9504); 10uM ATP; 0.01% Tween-20; 0.05% BSA; 10nM P. pyralis luciferase (Sigma #L9506) Control compounds used were two known firefly luciferase inhibitors (compounds (2) and (5) in Auld et al., 2010), and DMSO. […]
In the case of `O=C(OCC(=O)N1CCN(C(=O)c2ccco2)CC1)c1ccc(Cl)c(Cl)c1`, the Potency entry was “inactive”. As for `COc1cccc(C(=O)Nc2ccc(N3CCCC3)cc2)c1`, the Potency was 4.26 µM (active). Take `NC(=O)Cc1ccc2c(c1)[nH]c1ccccc12`: the Potency result was “inactive”. As for `NC1=NC(=O)S/C1=C\c1ccc(O)cc1`, the Potency result is “inactive”.

`O=C(Nc1ccccc1)N1CCC(C(=O)N2CCN(Cc3ccccc3)CC2)CC1`: the Potency result is “inactive”.

`CC(=O)N(C)c1ccc(NC(=O)C(F)(F)F)cc1`: the Potency result is “inactive”.

In the case of `COc1ccc(COCC(O)CN2CCC(C(N)=O)CC2)cc1` (stereo not drawn), the Potency entry was “inactive”. `Cc1c(CNC2CCCCC2)c(C(=O)O)c(C)n1Cc1cccc(Cl)c1`: the Potency result was “inactive”. `Cc1ccc2[nH]c(=O)c(COC(=O)c3ccccn3)cc2c1`: the Potency entry was “inactive”. For `COc1ccc(NC(=O)COC(=O)c2ccncc2)c(OC)c1`, the Potency entry was “inactive”. In the case of `CC1CCN(C(=O)Cn2c(=O)n(-c3ccc(Cl)cc3)c(=O)c3c4c(sc32)CCC4)CC1` it was “inactive”. Consider `O=C(Cn1nnc2ccccc2c1=O)Nc1cc(C(F)(F)F)ccc1N1CCOCC1`, for which the Potency entry was “inactive”. As for `COc1ccc(C(=O)NC2CCN(C(=O)Nc3ccc(F)cc3)CC2)cc1`, the Potency entry was “inactive”. For `Cn1cc(CN2CCCCC2c2ccccn2)c(-c2ccc3c(c2)OCCO3)n1` (stereo not drawn), the Potency entry is “inactive”. `Cc1c(Cl)cccc1NC(=O)C(=O)NCCc1csc2nc(-c3ccccc3F)nn12`: the Potency result is “inactive”. Regarding `O=C(CCN1C(=O)c2ccccc2C1=O)NCCCn1ccnc1`, the Potency result was “inactive”.

For the compound `COc1ccc(S(=O)(=O)NC(C)c2ccccc2)cc1C(=O)N1CCCCC1` (stereo not drawn), the Potency is 1.69 µM (active).

`Cc1c(NC(=O)c2cc(-c3ccc(Br)cc3)on2)c(=O)n(-c2ccccc2)n1C`: the Potency result is “inactive”. As to `O=C(c1ccc(Cl)cc1)n1nc(-c2cccnc2)nc1NCc1ccc(F)cc1`, the Potency result is “inactive”.

As to `CCc1ccc(NC(=O)N2CCc3ccccc3C2)cc1`, the Potency was 12 µM (active). In the case of `Cc1ccc(NC(=O)CCC(=O)N/N=C/c2ccco2)c(C)c1` it was “inactive”; in that of `O=C1NC(c2ccc(-c3ccccc3[N+](=O)[O-])o2)C(C(=O)c2ccc(Cl)cc2)C(O)(C(F)(F)F)N1` (stereo not drawn), “inactive”; in that of `COC(=O)[C@@H]1CCCN1C(=O)c1cc(COc2cccc3cccnc23)on1`, “inactive”. As to `CC(=O)Nc1cc(C(=O)NCc2ccc(F)cc2)ccc1Sc1ccc(F)cc1`, the Potency result was “inactive”. In the case of `O=C(CCS(=O)(=O)c1ccccc1Cl)Nc1ccc(S(=O)(=O)Nc2ncccn2)cc1` it was “inactive”. On to `C/C(=N\NC(=O)c1cc2c(s1)CCC(C)C2)c1cccnc1` (stereo not drawn), for which the Potency was 16.9 µM (active).

With `Cn1c(=O)[nH]c(=O)c2c1nc(CN1CCN(c3ccccc3F)CC1)n2CCc1ccccc1`, the Potency result is “inactive”.

Take `Cc1nnsc1C(=O)N/N=C/c1cccc(C(F)(F)F)c1`: the Potency result is “inactive”.

For `Brc1ccccc1C1Nc2cccc3cccc(c23)N1`, the Potency entry was “inactive”. With `CCOC(=O)/C(C#N)=C/c1ccc(N2CCCCC2)cc1`, the Potency is 2.69 µM (active). With `COc1ccc(C)cc1Nc1nc(C)nc2c1oc1ccccc12`, the Potency result is “inactive”. As for `COc1ccc(C(=O)N2CCCN(C)CC2)c(OC)c1`, the Potency entry is “inactive”. `CCc1nnc(SCC(=O)Nc2cc(OC)ccc2OC)nc1CC`: the Potency entry was “inactive”. On to `Cc1ccoc1C(=O)Nc1cccc(Oc2ccccc2)c1`, for which the Potency was 6.75 µM (active). Regarding `Cc1[nH]c2ccccc2c1C(c1ccccc1)c1cccs1` (stereo not drawn), the Potency result was “inactive”. In the case of `O=C(Nc1ccccc1Cl)c1ccc2nsnc2c1` it was 19 µM (active); in that of `O=C(CCc1nc(CN2CCN(S(=O)(=O)c3ccc(Br)cc3)CC2)no1)N1CCCCC1`, “inactive”; in that of `CCOc1ccc(CNC(=O)c2ccc(CS(=O)c3ccccc3)o2)cc1` (stereo not drawn), “inactive”.

Regarding `CCc1ccccc1NC(=O)c1sc2nc3c(cc2c1N)CN(Cc1ccccc1)CC3`, the Potency result was “inactive”. Turning to `O=C1C2C3C=CC(C3)C2C(=O)N1c1ccc(-c2nc3ccccc3c(=O)o2)cc1` (stereo not drawn), the Potency is 9.53 µM (active).

On to `CC(C)CCN1CCC(C)(NC(=O)c2ccccc2)C1=O` (stereo not drawn), for which the Potency entry was “inactive”. Take `CN(C)S(=O)(=O)c1cccc(C(=O)OCC(=O)N2CCCC2=O)c1`: the Potency entry was “inactive”. In the case of `Cc1ccc(N(C)C(=O)C2CCN(S(=O)(=O)c3ccc4c(c3)CCCN4C(=O)C3CCC3)CC2)cc1`, the Potency entry was “inactive”.

Consider `CCOC(=O)C1CCN(C(=O)c2cccc(S(=O)(=O)N(CC)c3ccccc3)c2)CC1`, for which the Potency result was “inactive”. As for `Cc1cc(C)c(NC(=O)CCc2c(C)nc3c(c(C)nn3C(C)(C)C)c2C)c(C)c1`, the Potency result is “inactive”. As for `CC(C)(C)OC(=O)Nc1ccc([C@@H](NC(=O)OC(C)(C)C)C(=O)OC(C)(C)C)cc1`, the Potency result was “inactive”. For the compound `O=C(COC(=O)c1ccccc1C(=O)c1ccccc1)c1ccco1`, the Potency entry is “inactive”.

As for `CCCC(=O)Nc1ccc2oc(-c3ccc(O)c(Br)c3)nc2c1`, the Potency was 2.39 µM (active).

Regarding `CN(CCO)c1ccc(/C=N/Nc2nncc3ccccc23)cc1`, the Potency is 0.0757 µM (active). In the case of `Cc1ccc(C)c(N2CCN(C(=O)CCc3nc4ccccc4[nH]3)CC2)c1`, the Potency result is “inactive”. In the case of `O=C(NCCc1ccc(C(F)(F)F)cc1)c1ccc2c(c1)OCO2` it was “inactive”; in that of `CCN(CC)CCNC(=O)c1ccc(NS(=O)(=O)c2ccc3c(c2)OCCO3)cc1`, “inactive”. With `Cc1cccc(C(=O)NCC(=O)OCC(=O)N(C)CC(=O)Nc2ccccc2Cl)c1`, the Potency entry was “inactive”. In the case of `CCN(CC)C(CNC(=O)CSc1nnnn1-c1cccc(F)c1)c1ccco1` (stereo not drawn), the Potency entry was “inactive”.

`O=C(Nc1nnc(S(=O)(=O)N2CCCc3ccccc32)s1)c1cccc(F)c1`: the Potency result is “inactive”. In the case of `O=C1/C(=C/c2ccc3c(c2)OCO3)Oc2cc(OCC(=O)N3CC(O)C[C@H]3C(=O)O)ccc21` (stereo partly drawn) it was 0.757 µM (active). Consider `CC(C)c1ccc(/C=C2\NC(=O)NC2=O)cc1`, for which the Potency is 21.3 µM (active).

For `COc1cc(C(=O)N2CCN(c3ccc(Nc4ccc(C)cc4)nn3)CC2)cc(OC)c1OC`, the Potency entry is “inactive”. Take `COc1ccc(N(CC(=O)NCCc2ccc(Cl)cc2)S(=O)(=O)c2c(C)nn(C)c2C)cc1`: the Potency result is “inactive”. In the case of `O=C(C1CCCN(S(=O)(=O)c2cccc3nonc23)C1)N1CCN(c2ccccc2F)CC1` (stereo not drawn) it was “inactive”; in that of `NNC(=O)c1ccc(Cl)cc1Cl`, “inactive”. In the case of `CCOC(=O)C1(CCOC)CCN(Cc2cc3ccccc3s2)CC1`, the Potency entry was “inactive”. `COc1ccc(OC)c(C(O)c2nc3ccccc3n2C)c1` (stereo not drawn): the Potency entry is “inactive”.

Values taken from PubChem BioAssay AID588342 (National Center for Advancing Translational Sciences (NCATS), 2011).
